Pol beta inh: inhibitors of human DNA polymerase beta | Pol beta primer extension/strand displacement, fluorescence kinetic | 340,000 tested, 1.3% active | AID 485314 | Potency, µM (top dose mostly 114 µM), most hits filed as inhibitors | P06746
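Preincubation: enzyme (10 nM) with compound, 15 min, RT. Reaction: substrate added to 50 nM final. Reads: 0 and 10 min. Analysis: normalized, Hill fit.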
Pol eta inh: blocks human DNA polymerase eta activity; Potency, µM (highest dose often 114 µM), most hits filed as inhibitors; 390,000 tested, 1.2% active; recombinant Pol eta, fluorescent DNA replication assay
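Pol eta (10 nM) was preincubated with compounds for 15 min at room temperature, after which fluorescent replication substrate (50 nM final) was added to start the reaction. Fluorescence was read kinetically at 0 and 10 min.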
PI5P4Ka inh: blocks human PI5P4K alpha kinase activity; AID 652105; 330,000 tested, 1.2% active; PI5P4Kalpha enzyme, ADP-Glo luminescence, 60 min; hits give low values; max response, %; active means max response of -50% or lower; inconclusive means between -30% and -50%; inactive means -30% or higher; further: value at the top dose of about 77 µM
Target sequence (P48426 whole entry, looked up): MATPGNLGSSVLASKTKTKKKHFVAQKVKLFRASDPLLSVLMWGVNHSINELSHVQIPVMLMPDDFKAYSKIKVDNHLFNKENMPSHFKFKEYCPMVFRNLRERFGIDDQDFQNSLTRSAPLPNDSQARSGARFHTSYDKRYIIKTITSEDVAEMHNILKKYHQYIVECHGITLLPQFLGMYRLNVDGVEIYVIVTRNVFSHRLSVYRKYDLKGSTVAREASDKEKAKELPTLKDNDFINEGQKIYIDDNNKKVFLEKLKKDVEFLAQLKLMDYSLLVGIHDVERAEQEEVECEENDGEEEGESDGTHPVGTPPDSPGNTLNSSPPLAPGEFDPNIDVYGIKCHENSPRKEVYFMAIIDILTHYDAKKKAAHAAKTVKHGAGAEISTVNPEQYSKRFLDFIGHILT
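qHTS, 1536-well: enzyme/substrate mix, compound by pin tool, 5 microM ATP final; RT 60 min; ADP-Glo reagents 1 (45 min) then 2 (30 min); luminescence.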
POLK inh: DNA polymerase kappa (human) inhibition | AID 588579 | Q9UBT6 | 400,000 tested, 0.53% active | Potency, µM (top dose mostly 107 µM), hits mostly inhibitors | purified Pol kappa, fluorescent DNA synthesis assay, 10 min
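Inhibition of 10 nM Pol kappa is measured by a fluorescent read-out at 0 and 10 min following addition of 50 nM substrate (final), with a 15-min room-temperature compound preincubation.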
Pol iota inh: DNA polymerase iota (human) inhibition; Potency, µM (top dose mostly 115 µM), most hits filed as inhibitors; Q9UNA4; 390,000 tested, 1% active; Pol iota fluorescent replication assay, 10 min; AID 588590
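Pol iota at 10 nM preincubated 15 min with compounds at room temperature; reaction started with fluorescent substrate, 50 nM final. Fluorescence read kinetically at 0 and 10 min; buffer-only wells as negative control.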
PI4K2A inh: inhibitors of human PI4K2A. Q9BTU6. purified PI4K2A, ADP-Glo luminescence, 1 h; hits give low values. activity change, negative = inhibition, % at 76.9 µM. 420,000 tested, 0.13% active. AID 1346378; in the data active means activity change below about -50%; inconclusive means mostly about -30% to -49%
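ADP-Glo luminescence measured ADP generated by PI4K2A enzyme (4 ug/mL before mixing) with 1.2 mM PI substrate (pre-mix) and 300 microM ATP (pre-mix). Tris pH7.5 buffer with MgCl2, Triton X-100; 1 h reaction at ambient temperature.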
Hits are given with their value; ! = a repeat was not active. A selection: hits, their analogues and other compounds. The true share with any hit is near 2.8%. Unless noted, the call rests on the fitted dose curve; in most records, active means well fitted inhibition curve with a large enough effect; inconclusive means small, poorly fitted or top-dose-only effect, or another doubt; inactive means no such curve, though single readings can be large or run the other way.

For CN(C)CCNC(=S)Nc1cccc(Cl)c1 the results were Pol beta inh inactive, Pol eta inh inactive, PI5P4Ka inh inactive, POLK inh inactive, Pol iota inh inactive and PI4K2A inh -51.
Cc1cccc(NC2=C(NC(=O)c3ccccc3)C(=O)c3ccccc3C2=O)c1 was read as Pol beta inh inactive, Pol eta inh inactive, PI5P4Ka inh -62, POLK inh inactive, Pol iota inh inconclusive and PI4K2A inh inactive.
`CC(=O)N(c1ccccc1C)C1CCCC1` gave Pol beta inh inactive, Pol eta inh inactive, PI5P4Ka inh inactive, POLK inh inactive, Pol iota inh inactive and PI4K2A inh inactive.
For O=C(Nc1ccc(F)cc1F)c1cc(-c2ccco2)nc2ccccc12 the results were Pol beta inh inactive, Pol eta inh inactive, PI5P4Ka inh inconclusive, POLK inh inactive, Pol iota inh inactive and PI4K2A inh inactive.
For Nn1c(SCC(=O)N2CCCc3ccccc32)nncc1=O the results were Pol beta inh inactive, Pol eta inh inactive, PI5P4Ka inh inactive, POLK inh inactive, Pol iota inh inactive and PI4K2A inh inactive.
C=CCn1c(SCC(=O)Nc2nnc(C)s2)nnc1C1CC1 was read as Pol beta inh 25.1µM, Pol eta inh inconclusive, PI5P4Ka inh inactive, POLK inh inactive, Pol iota inh inconclusive and PI4K2A inh inactive.
CCOC(=O)CC[C@@]1(C(=O)OCC)C[C@@H](CC(=O)N2CCN(C(=O)c3ccco3)CC2)C(=O)N2CCCC=C21 was read as PI4K2A inh inactive.
`COc1ccccc1Cn1c(CNS(=O)(=O)c2c(C)cc(C)cc2C)nc2cccnc21` gave Pol beta inh inactive, Pol eta inh inactive, POLK inh inactive, Pol iota inh inactive and PI4K2A inh inactive.
CCc1ccccc1-c1cc(C(=O)OC)c2n(c1=O)CCC2 was read as PI4K2A inh inactive.
For Cn1cc(-c2cc3n(n2)CCC(=O)N3CCCC(=O)NCc2ccc(Cl)cc2)c2ccccc21 the results were Pol beta inh inactive, Pol eta inh inactive, POLK inh inactive, Pol iota inh inactive and PI4K2A inh inactive.
For CCOC(=O)C(=O)c1csc(NC=O)n1 the results were PI4K2A inh inactive.
CCc1[nH]c(=S)c(C#N)c2c1CCCC2 was read as Pol beta inh inactive, Pol eta inh inactive, PI5P4Ka inh -52, POLK inh inactive, Pol iota inh inactive and PI4K2A inh inactive.
Cn1cc(-c2cc3n(n2)CCC(=O)N3CCCC(=O)Nc2ccc(Cl)cc2)c2ccccc21 was read as Pol beta inh inconclusive, Pol eta inh inactive, POLK inh inactive, Pol iota inh 89µM and PI4K2A inh inactive.
For S=c1cnc2ccccc2[nH]1 the results were Pol beta inh inactive, Pol eta inh inactive, PI5P4Ka inh -61, POLK inh inactive, Pol iota inh inactive and PI4K2A inh inactive.
For CC(C(=O)Nc1ccc(O)cc1C(=O)O)N1C(=O)/C(=C\c2cccs2)SC1=S (stereo not drawn) the results were Pol beta inh inconclusive, Pol eta inh 22µM, PI5P4Ka inh inconclusive, POLK inh inconclusive, Pol iota inh inconclusive and PI4K2A inh inactive.
Cc1cc2n(n1)CCCN2C(=O)Nc1cccc(C)c1C was read as Pol beta inh inactive, Pol eta inh inactive, POLK inh inactive, Pol iota inh inactive and PI4K2A inh inactive.
Cc1ccc2c(=O)c(C(=O)c3ccc(F)cc3)cn(CC(=O)NCc3ccco3)c2n1 was read as Pol beta inh inconclusive, Pol eta inh inconclusive, PI5P4Ka inh inconclusive, POLK inh inconclusive, Pol iota inh inconclusive and PI4K2A inh inactive.
`CCC(=O)N1CCc2cc(Br)cc(S(=O)(=O)N3CCC(C(=O)Nc4ccc(OC)cc4)CC3)c21` gave Pol beta inh inactive, Pol eta inh inactive, POLK inh inactive, Pol iota inh inactive and PI4K2A inh inactive.
Screening O=c1c(Cl)c(N/N=C/c2ccc(Cl)cc2)cnn1-c1ccccc1 returned Pol beta inh 17.8µM, Pol eta inh inconclusive, PI5P4Ka inh inactive, POLK inh inconclusive, Pol iota inh 28.2µM and PI4K2A inh inactive.
O=C(CSc1nc(NS(=O)(=O)c2ccccc2)cc(=O)[nH]1)Nc1ccc(Cl)cc1 was read as Pol beta inh 20µM, Pol eta inh inactive, PI5P4Ka inh inconclusive, POLK inh 44.7µM, Pol iota inh 15.8µM and PI4K2A inh inactive.
For CC(C)(C)C(=O)Nc1ccc(Sc2ccc([N+](=O)[O-])cc2)cc1 the results were Pol beta inh inactive, Pol eta inh inactive, PI5P4Ka inh inactive, POLK inh inactive, Pol iota inh inactive and PI4K2A inh inactive.
CCN1CCN(Cc2ccc(NC(=O)c3ccc(C)c(NC(=O)c4c[nH]c5cc(C(F)(F)F)ccc5c4=O)c3)cc2C(F)(F)F)CC1 was read as Pol beta inh inactive, Pol eta inh inactive, PI5P4Ka inh -67.0, POLK inh inactive, Pol iota inh inactive and PI4K2A inh inactive.
Screening O=C(NCCc1ccc(Cl)cc1)C1COc2ccccc2O1 (stereo not drawn) returned Pol beta inh inactive, Pol eta inh inactive, PI5P4Ka inh inactive, POLK inh inactive, Pol iota inh 50µM and PI4K2A inh inactive.
CCCCCc1c2c(cc(O)c1C(=O)O)OC(=O)c1cc(C(=O)CCCC)c(OC)cc1O2 was read as Pol eta inh 79µM, PI5P4Ka inh inactive, POLK inh inactive, Pol iota inh inconclusive and PI4K2A inh inactive.
Screening COc1ccc(-c2nc3cnc(OC)nc3n(C)c2=O)cc1 returned POLK inh inactive.
Screening CC(NC(=O)COC(=O)c1ccc([N+](=O)[O-])o1)c1ccccc1 (stereo not drawn) returned Pol eta inh 89µM, PI5P4Ka inh inactive, POLK inh inactive, Pol iota inh inconclusive and PI4K2A inh inactive.
Nc1nc(N)c2[nH]c(=S)[nH]c2n1 was read as Pol eta inh inactive, PI5P4Ka inh -52, POLK inh inactive, Pol iota inh inconclusive and PI4K2A inh inactive.
COc1ccccc1N1C(=O)c2cccc3c(C(=O)O)ccc(c23)C1=O was read as Pol beta inh inactive, Pol eta inh inactive, PI5P4Ka inh inactive, POLK inh inactive, Pol iota inh inactive and PI4K2A inh inactive.
For CCOC(=O)c1cc(-c2csc(-c3cccc(Cl)c3)n2)on1 the results were Pol beta inh inactive, Pol eta inh inactive, PI5P4Ka inh inactive, POLK inh inactive, Pol iota inh inactive and PI4K2A inh inactive.
Screening Cc1ccc(N2C(=O)/C(=C\c3ccco3)SC2=S)cc1 returned Pol beta inh 44.7µM, Pol eta inh inconclusive, PI5P4Ka inh inconclusive, POLK inh 79.4µM, Pol iota inh inconclusive and PI4K2A inh inactive.
`C#CCOCCOCCOCCNc1nc(N2CCN(C(=O)[C@H]([C@@H](C)CC)n3cc([C@@H](N)CC(C)C)nn3)CC2)nc(N2CCN(C(=O)[C@H](CCCCN)n3cc([C@@H](N)CC(C)C)nn3)CC2)n1` gave Pol beta inh inactive, Pol eta inh inactive, PI5P4Ka inh inactive, POLK inh inactive, Pol iota inh 14µM and PI4K2A inh inactive.
Screening Nc1cc(N)cc(N)c1 returned POLK inh inconclusive and Pol iota inh 1.6µM.
CCCOc1ccc2c(c1)CC[C@@H]1[C@@H]2CC[C@]2(C)C(OC)CC[C@@H]12 (stereo partly drawn) was read as PI4K2A inh inactive.

Source: PubChem (National Center for Advancing Translational Sciences (NCATS))
